Source: PubChem BioAssay (NCI)
This is part of a sample that, as a whole, favours compounds with a hit. Of some 79,000 tested, about 15% had one in any assay. Activity calls are given as the source filed them. Rule as the data show it: active = growth inhibition above about 70%; inactive = the rest.

Columns and labels:
[1] = NCI Yeast Anticancer Drug Screen. Data for the wt2 strain (AID 169);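 also: 0% = growth of vehicle-treated yeast cultures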; settings: S. cerevisiae wt2 strain growth inhibition, hits give high values
Method in brief: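 The panel's yeast strains carry defined changes in DNA repair or cell cycle genes. Each strain is grown with compound, and growth loss is scored relative to vehicle.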

[2] = NCI Yeast Anticancer Drug Screen. Data for the mlh1 strain (AID 171);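 also: 0% = growth of vehicle-treated control cultures of the same strain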; settings: S. cerevisiae mlh1 strain growth inhibition, hits give high values
Method in brief: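 Inhibition values reflect reduced yeast growth in the presence of compound, referenced to vehicle controls, using a strain chosen for its alteration in DNA repair or cell cycle control.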

[3] = NCI Yeast Anticancer Drug Screen. Data for the sgs1 strain (AID 173);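 also: 0% = growth of vehicle-only control cultures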; settings: S. cerevisiae sgs1 mutant, hits give high values
Method in brief: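 Vehicle-treated cultures served as reference for growth inhibition of a yeast strain altered in DNA damage repair or cell cycle control after compound exposure.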

[4] = NCI Yeast Anticancer Drug Screen. Data for the mlh1 rad18 strain (AID 175); settings: S. cerevisiae mlh1 rad18 strain growth inhibition, hits give high values
Method in brief: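 Inhibition values reflect reduced growth of mutant yeast versus vehicle-treated controls following compound exposure; the mutations affect DNA damage repair.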

[5] = NCI Yeast Anticancer Drug Screen. Data for the rad18 strain (AID 177); settings: S. cerevisiae rad18 mutant growth inhibition, hits give high values
Method in brief: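 Steps: expose repair-mutant yeast to compound; measure growth; express as inhibition relative to vehicle control.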

[6] = NCI Yeast Anticancer Drug Screen. Data for the rad52 strain (AID 147);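 also: 0% = growth of vehicle-treated control cultures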; settings: S. cerevisiae rad52 mutant growth inhibition, hits give high values
Method in brief: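 Inhibition of yeast growth, referenced to vehicle controls, was the measured output for a strain with defective DNA damage repair.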

[7] = NCI Yeast Anticancer Drug Screen. Data for the wt1 strain (AID 149);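 also: 0% = growth of vehicle-treated wt1 cultures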; settings: S. cerevisiae wt1 strain (SPY 50644) growth inhibition, hits give high values
Method in brief: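 Yeast wt1 strain exposed to compounds; growth inhibition measured relative to vehicle-treated controls.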

[8] = NCI Yeast Anticancer Drug Screen. Data for the rad50EPP+ strain (AID 151);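 also: 0% = growth of vehicle-treated control cultures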; settings: S. cerevisiae rad50 mutant strain, hits give high values
Method in brief: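 Genetically defined yeast (rad50EPP+, DNA damage repair alteration) is grown with compound, and inhibition of growth is expressed relative to vehicle-treated controls.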

[9] = NCI Yeast Anticancer Drug Screen. Data for the mgt1 strain (AID 153); settings: S. cerevisiae mgt1 mutant growth inhibition, hits give high values
Method in brief: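 In the mgt1 strain, test compounds were added and growth inhibition was determined relative to vehicle-treated controls.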

[10] = NCI Yeast Anticancer Drug Screen. Data for the rad50 strain (AID 155);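 also: 0% = growth of vehicle-only cultures of the same strain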; settings: S. cerevisiae rad50 strain growth inhibition, hits give high values
Method in brief: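 Yeast carrying a defined DNA repair defect were exposed to test compounds, and growth was compared with vehicle-treated controls to give percent inhibition.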

[11] = NCI Yeast Anticancer Drug Screen. Data for the mec2-1 strain (AID 157); settings: S. cerevisiae mec2-1 strain, hits give high values
Method in brief: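 Each compound was tested on mec2-1 yeast, a strain altered in DNA damage repair or cell cycle control. Growth inhibition is reported relative to vehicle.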

[12] = NCI Yeast Anticancer Drug Screen. Data for the rad14 strain (AID 159);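 also: 0% = growth of vehicle-treated control cultures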; settings: S. cerevisiae rad14 strain growth inhibition, hits give high values
Method in brief: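 Yeast cells carrying a defined DNA-repair defect were exposed to compounds, and growth inhibition was calculated relative to vehicle-treated control cultures.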

[13] = NCI Yeast Anticancer Drug Screen. Data for the sgs1 mgt1 strain (AID 161);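 also: 0% = growth of cultures given vehicle only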; settings: S. cerevisiae sgs1 mgt1 strain, hits give high values
Method in brief: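 Inhibition of yeast growth, normalised to vehicle-treated controls, is reported for a strain bearing genetic alterations in DNA damage repair.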

[14] = NCI Yeast Anticancer Drug Screen. Data for the CLN2oe strain (AID 163);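 also: 0% = growth of vehicle-only control cultures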; settings: S. cerevisiae CLN2oe strain, hits give high values
Method in brief: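 First, the altered yeast strain was treated with each compound; second, its growth was measured; finally, inhibition was derived by comparison with vehicle controls.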

[15] = NCI Yeast Anticancer Drug Screen. Data for the bub3 strain (AID 167); settings: S. cerevisiae bub3 mutant strain, hits give high values
Method in brief: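 Compounds were applied to a genetically altered yeast strain carrying a cell-cycle control defect. Growth inhibition was scored against vehicle-treated controls.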

[16] = NCI Yeast Anticancer Drug Screen. Data for the cln2 rad14 strain (AID 165);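 also: 0% = growth equal to vehicle treated cultures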; settings: S. cerevisiae cln2 rad14 strain, hits give high values
Method in brief: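 Test compounds were added to cln2 rad14 yeast cultures; inhibition of growth was then determined by comparison with vehicle treatment.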

[17] = at 5.0 µM (retest, dose inferred, filed as 0.5)
[18] = at 50.0 µM (retest, dose inferred, filed as 5.0)

Measured: growth inhibition

C[C@]12CCC(=O)C=C1CC[C@@H]1C2CC[C@@]2(C)C1CC[C@@H]2OC(=O)C12OC1CCC2=O (stereo partly specified)
inactive: [1]; at 1.2 µM -3% | [1]; at 3.7 µM 9% | [1]; at 11.0 µM 36% | [2]; at 1.2 µM 19% | [2]; at 3.7 µM 17% | [2]; at 11.0 µM 51% | [3]; at 1.2 µM 18% | [3]; at 3.7 µM 24% | [3]; at 11.0 µM 57% | [4]; [17] -21% | [5]; at 1.2 µM 9% | [5]; at 3.7 µM 14% | [5]; at 11.0 µM 39%
active: [1]; at 33.0 µM 91% | [1]; at 100.0 µM 96% | [2]; at 33.0 µM 94% | [2]; at 100.0 µM 97% | [3]; at 33.0 µM 95% | [3]; at 100.0 µM 96% | [4]; [18] 92% | [4]; at 50.0 µM 85.4% | [5]; at 33.0 µM 83% | [5]; at 100.0 µM 97%

O=C1C2CC(Cl)C(SSC3CC4C(=O)N(SC(Cl)(Cl)C(Cl)Cl)C(=O)C4CC3Cl)CC2C(=O)N1SC(Cl)(Cl)C(Cl)Cl (stereo unspecified)
active: [6]; at 1.2 µM 71% | [6]; at 3.7 µM 91% | [6]; at 11.0 µM 96% | [6]; at 33.0 µM 95% | [6]; at 100.0 µM 89% | [7]; at 3.7 µM 83% | [7]; at 11.0 µM 97% | [7]; at 33.0 µM 96% | [7]; at 100.0 µM 93% | [8]; at 1.2 µM 75% | [8]; at 3.7 µM 97% | [8]; at 11.0 µM 98% | [8]; at 33.0 µM 97% | [8]; at 100.0 µM 93% | [9]; at 3.7 µM 98% | [9]; at 11.0 µM 99% | [9]; at 33.0 µM 97% | [9]; at 100.0 µM 92% | [10]; at 3.7 µM 92% | [10]; [17] 98% | [10]; at 11.0 µM 97% | [10]; at 33.0 µM 96% | [10]; [18] 95% | [10]; at 50.0 µM 90.3% | [10]; at 100.0 µM 90% | [11]; at 3.7 µM 91% | [11]; [17] 100% | [11]; at 11.0 µM 99% | [11]; at 33.0 µM 98% | [11]; [18] 98% | [11]; at 50.0 µM 90.4% | [11]; at 100.0 µM 94% | [12]; at 1.2 µM 83% | [12]; at 3.7 µM 96% | [12]; at 11.0 µM 97% | [12]; at 33.0 µM 96% | [12]; at 100.0 µM 90% | [13]; [18] 95% | [13]; at 50.0 µM 89.5% | [14]; at 3.7 µM 96% | [14]; at 11.0 µM 98% | [14]; at 33.0 µM 97% | [14]; at 100.0 µM 90% | [15]; at 1.2 µM 80% | [15]; at 3.7 µM 99% | [15]; at 11.0 µM 99% | [15]; at 33.0 µM 96% | [15]; [18] 98% | [15]; at 50.0 µM 92.8% | [15]; at 100.0 µM 90% | [1]; at 3.7 µM 95% | [1]; at 11.0 µM 98% | [1]; at 33.0 µM 97% | [1]; at 100.0 µM 90% | [2]; at 3.7 µM 97% | [2]; at 11.0 µM 98% | [2]; at 33.0 µM 97% | [2]; at 100.0 µM 93% | [3]; at 1.2 µM 80% | [3]; at 3.7 µM 98% | [3]; at 11.0 µM 97% | [3]; at 33.0 µM 96% | [3]; at 100.0 µM 87% | [4]; [17] 99% | [4]; [18] 96% | [4]; at 50.0 µM 90.8% | [5]; at 1.2 µM 96% | [5]; at 3.7 µM 97% | [5]; at 11.0 µM 97% | [5]; at 33.0 µM 97% | [5]; at 100.0 µM 89%
inactive: [7]; at 1.2 µM 14% | [9]; at 1.2 µM 68% | [10]; at 1.2 µM 49% | [11]; at 1.2 µM 37% | [13]; [17] -9% | [14]; at 1.2 µM 40% | [15]; [17] -6% | [1]; at 1.2 µM 17% | [2]; at 1.2 µM 64%

COC1C(O)C(C)OC(OC2C(Oc3cccc4c(O)c5c(=O)oc6ccc(C)c7c(=O)oc(c34)c5c67)OC(C)C(O)C2O)C1O (stereo unspecified)
active: [6]; at 11.0 µM 85% | [6]; at 33.0 µM 87% | [6]; at 100.0 µM 89% | [10]; at 3.7 µM 78% | [10]; at 11.0 µM 83% | [10]; at 33.0 µM 84% | [10]; at 50.0 µM 88% | [10]; at 100.0 µM 84%
inactive: [6]; at 1.2 µM 41% | [6]; at 3.7 µM 67% | [7]; at 1.2 µM 6% | [7]; at 3.7 µM 2% | [7]; at 11.0 µM 8% | [7]; at 33.0 µM 17% | [7]; at 100.0 µM 12% | [8]; at 1.2 µM 7% | [8]; at 3.7 µM 22% | [8]; at 11.0 µM 31% | [8]; at 33.0 µM 39% | [8]; at 100.0 µM 35% | [9]; at 1.2 µM -4% | [9]; at 3.7 µM 7% | [9]; at 11.0 µM -4% | [9]; at 33.0 µM 25% | [9]; at 100.0 µM 18% | [10]; at 1.2 µM 57% | [10]; [17] 29% | [10]; [18] 68% | [11]; at 1.2 µM 1% | [11]; at 3.7 µM 4% | [11]; [17] 25% | [11]; at 11.0 µM 9% | [11]; at 33.0 µM 18% | [11]; [18] 15% | [11]; at 50.0 µM 33.8% | [11]; at 100.0 µM 34% | [12]; at 1.2 µM 5% | [12]; at 3.7 µM 9% | [12]; at 11.0 µM 20% | [12]; at 33.0 µM 30% | [12]; at 100.0 µM 32% | [13]; [17] 28% | [13]; [18] -2% | [13]; at 50.0 µM 3.65% | [14]; at 1.2 µM 1% | [14]; at 3.7 µM 1% | [14]; at 11.0 µM 9% | [14]; at 33.0 µM 2% | [14]; at 100.0 µM 17% | [16]; [17] 19% | [16]; [18] 5% | [16]; at 50.0 µM -3.1% | [15]; at 1.2 µM -5% | [15]; at 3.7 µM -3% | [15]; [17] 23% | [15]; at 11.0 µM -1% | [15]; at 33.0 µM -2% | [15]; [18] -5% | [15]; at 50.0 µM 57.7% | [15]; at 100.0 µM 14% | [1]; at 1.2 µM 0% | [1]; at 3.7 µM 3% | [1]; at 11.0 µM 12% | [1]; at 33.0 µM 22% | [1]; at 100.0 µM 20% | [2]; at 1.2 µM 0% | [2]; at 3.7 µM 6% | [2]; at 11.0 µM 9% | [2]; at 33.0 µM 17% | [2]; at 100.0 µM 30% | [3]; at 1.2 µM 1% | [3]; at 3.7 µM 4% | [3]; at 11.0 µM 15% | [3]; at 33.0 µM 20% | [3]; at 100.0 µM 22% | [4]; [17] -2% | [4]; [18] -4% | [4]; at 50.0 µM 46.2% | [5]; at 1.2 µM 6% | [5]; at 3.7 µM 3% | [5]; at 11.0 µM 17% | [5]; at 33.0 µM 21% | [5]; at 100.0 µM 16%
